# Measured values taken from PubChem BioAssay (NCATS).
# Where “and” joins values, the source holds several entries; their conditions need not be identical. Equal entries are not always repeated. A number with no mark means an inactive call. Inconclusive results are not listed. More than one record can exist for a structure, and the calls need not agree. Calls of active or inactive are those of the source. Unless noted, calls come from the whole dose curve; as a rule, active = well fitted curve in the direction sought with a large enough effect; inconclusive = small, poorly fitted or top-dose-only effect, or another doubt; inactive = no such curve, though single readings can be large; an effect the other way counts as inactive or inconclusive.
# Assays:
# PA-1 = assay: Primary qHTS to identify gynecologic anti-cancer compounds using libraries of approved drugs and bioactive compounds (AID 1345084); settings: Gynecologic cancer cell panel viability, ATPlite luminescence, 48 h; series mostly up to 57.5 µM; note: nearly all actives have a fitted effect of over 55% in size; note: potency is the fitted concentration of half-maximal effect
# How it was run: (§1)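 Five-point cytotoxicity, 48 h drug exposure at 37 C, 5% CO2, on cells seeded 16 h beforehand. ATP content read by ATPlite luminescence.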
# SKOV3 = assay: as above; settings: Gynecologic cancer cell panel viability, ATPlite luminescence, 48 h; series mostly up to 57.5 µM
# How it was run: as §1
# Tov-21-G = assay: as above; settings: Gynecologic cancer cell panel viability, ATPlite luminescence, 48 h; series mostly up to 57.5 µM
# How it was run: as §1
# Tov112D = assay: as above; settings: Gynecologic cancer cell panel viability, ATPlite luminescence, 48 h; series mostly up to 57.5 µM
# How it was run: as §1
# [1] = qHTS assay for small molecule activators of the human pregnane X receptor (PXR) signaling pathway (AID 720659; call rule not given here; note: 0% is about no effect); settings: DPX-2 HepG2 CYP3A4-luciferase, 24 h; series mostly up to 92.3 µM
# [2] = Drug repurposing screens with cells derived from glioblastoma tumor samples (AID 1345199); settings: GBM patient neurospheres viability, ATP luminescence, 48 h; note: nearly all actives have a fitted effect of over 40% in size; note: potency is the fitted concentration of half-maximal effect; for activity, negative = cell killing: % is set by controls: 0 for no effect and ±100 for the full control effect
# How it was run: (§2)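 Four patient lines of CD133+ GBM neurospheres were screened at several concentrations; hits were retested in those lines plus three slower-growing GBM lines, using 48-hour treatment and ATP-based viability.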
# astro = assay: as above; settings: viability, ATP luminescence, 48 h; series mostly up to 45.9 µM
# How it was run: as §2
# [3] = biological target: Nuclear receptor subfamily 1 group I member 2 (Rattus norvegicus) (UniProt Q9R1A7); assay: qHTS assay for small molecule activators of the rat pregnane X receptor (rPXR) signaling pathway (AID 651751; call rule not given here; note: 0% is about no effect); settings: rPXR reporter cells, luciferase (One-Glo), 24 h
# [4] = at 45.9 µM (top of the series), tumour line B
# [5] = at 45.9 µM (top of the series), tumour line D
# [6] = at 46.1 µM (top of the series), tumour line C
# [7] = at 91.6 µM (top of the series), tumour line B
# [8] = at 99.2 µM (top of the series), tumour line C
# [9] = at 108 µM (top of the series), tumour line B
# [10] = at 20 µM (top of the series), tumour line C
# [11] = at 21.2 µM (top of the series), tumour line B
# [12] = at 21.2 µM (top of the series), tumour line D
# [13] = at 46 µM (top of the series), tumour line A
# [14] = at 21.3 µM (top of the series), tumour line A
# Chain of Nuclear receptor subfamily 1 group I member 2 (Rattus norvegicus) (Q9R1A7 whole entry, looked up): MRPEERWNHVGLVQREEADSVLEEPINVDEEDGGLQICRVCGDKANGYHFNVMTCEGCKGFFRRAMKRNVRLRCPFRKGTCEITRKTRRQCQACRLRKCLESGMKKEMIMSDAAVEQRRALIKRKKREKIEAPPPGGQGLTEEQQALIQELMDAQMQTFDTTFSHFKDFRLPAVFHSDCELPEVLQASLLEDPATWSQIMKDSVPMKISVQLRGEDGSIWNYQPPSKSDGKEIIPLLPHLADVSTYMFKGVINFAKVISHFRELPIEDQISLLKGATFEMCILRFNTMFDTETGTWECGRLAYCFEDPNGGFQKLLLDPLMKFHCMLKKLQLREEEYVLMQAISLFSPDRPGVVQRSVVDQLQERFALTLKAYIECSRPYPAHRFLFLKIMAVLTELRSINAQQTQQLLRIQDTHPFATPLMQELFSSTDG
smiles,measurement,setting,value
COC1=CC(=O)O[C@@H](/C=C/c2ccccc2)C1,Potency,PA-1,inactive
same,Potency,SKOV3,inactive
same,Potency,Tov-21-G,inactive
same,Potency,Tov112D,inactive
same,outcome,[1],inactive
Cc1cccc(NC(=O)N[C@@H]2N=C(c3ccccc3)c3ccccc3N(C)C2=O)c1,Potency,PA-1,inactive
same,Potency,Tov-21-G,inactive
same,Potency,Tov112D,inactive
Clc1ccc(N2C[C@H]3CC[C@@H](C2)N3)nn1,Potency,PA-1,inactive
same,Potency,SKOV3,inactive
same,Potency,Tov-21-G,inactive
same,Potency,Tov112D,inactive
C=C[C@H]1CN2CC[C@H]1C[C@@H]2[C@@H](O)c1ccnc2ccccc12,Potency,PA-1,inactive
same,Potency,SKOV3,inactive
same,Potency,Tov-21-G,inactive
same,Potency,Tov112D,inactive
same,"activity, negative = cell killing",[2]; [4],-7.16%
same,"activity, negative = cell killing",[2]; [5],-9.4%
same,"activity, negative = cell killing",[2]; [6],15.7%
same,Potency,[2]; tumour line A,17.8 µM (active)
same,Potency,astro,inactive
Cc1cc(C(=O)CN2CCCC2)c(C)n1-c1ccc(F)cc1,Potency,PA-1,inactive
same,Potency,Tov-21-G,inactive
same,Potency,Tov112D,inactive
CC[C@H]1CN2CC[C@H]1C[C@H]2[C@H](O)c1ccnc2ccc(OC)cc12,Potency,PA-1,inactive
same,Potency,SKOV3,inactive
same,Potency,Tov-21-G,inactive
same,Potency,Tov112D,inactive
CC(C)[C@@H](CN1CC[C@@](C)(c2cccc(O)c2)[C@@H](C)C1)NC(=O)[C@H]1Cc2ccc(O)cc2CN1,Potency,PA-1,inactive
same,Potency,Tov-21-G,inactive
same,Potency,Tov112D,inactive
CC(C)C1(OO)C=C2C(=O)CC3C(C)(C(=O)O)CCCC3(C)C2CC1 (stereo unspecified),Potency,PA-1,inactive
same,Potency,SKOV3,inactive
same,Potency,Tov-21-G,inactive
same,Potency,Tov112D,inactive
CCC1NC(=O)C2C(Cl)C(Cl)CN2C(=O)C(C(C)O)NC(=O)CC(c2ccccc2)NC(=O)C(CO)NC1=O (stereo unspecified),Potency,PA-1,inactive
same,Potency,Tov-21-G,inactive
same,Potency,Tov112D,inactive
Cn1ncnc1COc1nn2c(-c3c(F)cccc3F)nnc2cc1C1CCC1,Potency,PA-1,inactive
same,Potency,SKOV3,inactive
same,Potency,Tov-21-G,inactive
same,Potency,Tov112D,inactive
COC(=O)C1(C)CCC(O)C2(C)c3cc(O)c(C(C)C)cc3C(O)C(OC(C)=O)C12 (stereo unspecified),Potency,Tov-21-G,inactive
same,Potency,Tov112D,inactive
CCCSP(=O)(OCC)SCCC,Potency,PA-1,inactive
same,Potency,SKOV3,inactive
same,Potency,Tov-21-G,inactive
same,Potency,Tov112D,inactive
same,"activity, negative = cell killing","[2]; at 91.6 µM (top of the series), tumour line A",-29.2%
same,"activity, negative = cell killing",[2]; [7],-4.25%
same,"activity, negative = cell killing","[2]; at 91.6 µM (top of the series), tumour line D",-15.9%
same,"activity, negative = cell killing",[2]; [8],13.9%
same,Potency,astro,inactive
same,max response,[3],5.9%
O=C1C[C@@H]2OCC=C3CN4CC[C@]56c7ccccc7N1[C@H]5[C@H]2[C@H]3C[C@H]46,Potency,PA-1,inactive
same,Potency,SKOV3,inactive
same,Potency,Tov-21-G,inactive
same,Potency,Tov112D,inactive
same,"activity, negative = cell killing",[2]; [4],-6.57%
same,"activity, negative = cell killing",[2]; [5],-6.6%
same,"activity, negative = cell killing",[2]; [6],6.33%
same,Potency,[2]; tumour line A,12.6 µM (active)
same,Potency,astro,inactive
same,max response,[3],0.534%
C[CH2][Hg][S]c1ccccc1C(=O)O,Potency,Tov-21-G,35.5 µM (active)
same,Potency,astro,1.58 µM (active)
COc1ccc2c3c1O[C@H]1[C@@H](O)C=C[C@H]4[C@@H](C2)NCC[C@@]341,"activity, negative = cell killing",[2]; [4],-18.4%
same,"activity, negative = cell killing",[2]; [5],-17.8%
same,"activity, negative = cell killing",[2]; [6],-25.3%
same,"activity, negative = cell killing",[2]; [8],6.81%
same,"activity, negative = cell killing",[2]; [9],-9.55%
same,"activity, negative = cell killing","[2]; at 108 µM (top of the series), tumour line D",-1.54%
same,Potency,astro,inactive
CCN(CC)C(=O)N[C@H]1C[C@@H]2c3cccc4[nH]cc(c34)C[C@H]2N(C)C1,"activity, negative = cell killing",[2]; [4],-22.5%
same,"activity, negative = cell killing",[2]; [5],-14.1%
same,"activity, negative = cell killing",[2]; [6],-20.3%
same,Potency,[2]; tumour line A,22.4 µM (active)
same,Potency,astro,inactive
COC1=CC=C2[C@H]3Cc4ccc(OC)c5c4[C@@]2(CCN3C)[C@H]1O5,"activity, negative = cell killing",[2]; [10],-9.82%
same,"activity, negative = cell killing",[2]; [11],-2.9%
same,"activity, negative = cell killing",[2]; [12],-4.5%
same,"activity, negative = cell killing",[2]; [7],-4.24%
same,"activity, negative = cell killing",[2]; [8],12%
same,Potency,[2]; tumour line A,35.5 µM (active)
same,Potency,[2]; tumour line D,35.5 µM (active)
same,Potency,astro,inactive
CC(N)Cc1ccc(O)cc1 (stereo unspecified),"activity, negative = cell killing",[2]; [4],-3.82%
same,"activity, negative = cell killing",[2]; [5],-1.1%
same,"activity, negative = cell killing",[2]; [13],-18.1%
same,"activity, negative = cell killing",[2]; [6],5.3%
same,Potency,astro,inactive
CCCCC[C@@H](O)C1C(=O)OC(C)[C@H](O)/C=C/C=C/C=C/C=C/C=C(\C)C(O)C(O)C(O)C[C@H](O)C[C@H](O)C[C@H](O)C[C@H](O)C[C@@H]1O (stereo partly specified),"activity, negative = cell killing",[2]; [4],-7.45% and 7.1%
same,"activity, negative = cell killing",[2]; [5],14.9% and -7.76%
same,"activity, negative = cell killing",[2]; [13],-18.3% and -29%
same,"activity, negative = cell killing",[2]; [6],-15.7% and -7.35%
same,Potency,astro,inactive
C#CCN1CC(=O)N(COC(=O)C2C(C=C(C)C)C2(C)C)C1=O (stereo unspecified),"activity, negative = cell killing",[2]; [4],-9.8%
same,"activity, negative = cell killing",[2]; [5],15.2%
same,"activity, negative = cell killing",[2]; [13],-23.1%
same,"activity, negative = cell killing",[2]; [6],-15.9%
same,Potency,astro,inactive
Clc1ccc(Cl)cc1,"activity, negative = cell killing",[2]; [4],-3.79%
same,"activity, negative = cell killing",[2]; [5],-0.0641%
same,"activity, negative = cell killing",[2]; [13],-16.3%
same,"activity, negative = cell killing",[2]; [6],-0.658%
same,Potency,astro,inactive
CCC1(c2ccccc2)C(=O)NC(=O)NC1=O,"activity, negative = cell killing",[2]; [4],-10.3%
same,"activity, negative = cell killing",[2]; [5],2.64%
same,"activity, negative = cell killing",[2]; [13],-5.16%
same,"activity, negative = cell killing",[2]; [6],3.61%
same,Potency,astro,inactive
CC(=O)Oc1ccc2c3c1O[C@H]1[C@@H](OC(C)=O)C=C[C@H]4[C@@H](C2)N(C)CC[C@@]341,"activity, negative = cell killing",[2]; [4],1.1%
same,"activity, negative = cell killing",[2]; [5],-2.21%
same,"activity, negative = cell killing",[2]; [6],-13.5%
same,"activity, negative = cell killing",[2]; [8],-29.8%
same,"activity, negative = cell killing",[2]; [9],-14.9%
same,Potency,astro,inactive
O=c1ccc2cc(O[C@@H]3O[C@H](CO)[C@@H](O)[C@H](O)[C@H]3O)c(O)cc2o1,"activity, negative = cell killing",[2]; [10],-2.02%
same,"activity, negative = cell killing",[2]; [11],-12.8%
same,"activity, negative = cell killing",[2]; [12],-17.9%
same,"activity, negative = cell killing",[2]; [14],-15.8%
same,Potency,astro,inactive
CC(=O)O[C@H]1CC[C@@]2(C)C(=CC[C@@H]3[C@@H]2CC[C@]2(C)C(=O)CC[C@@H]32)C1,"activity, negative = cell killing",[2]; [10],-28.7%
same,"activity, negative = cell killing",[2]; [11],-3.53%
same,"activity, negative = cell killing",[2]; [12],-21.5%
same,Potency,[2]; tumour line A,7.94 µM (active)
same,Potency,astro,inactive
CN1c2ccccc2C(NCCCCCCC(=O)O)c2ccc(Cl)cc2S1(=O)=O (stereo unspecified),"activity, negative = cell killing",[2]; [4],-13.7%
same,"activity, negative = cell killing",[2]; [5],2.81%
same,"activity, negative = cell killing",[2]; [13],-22.5%
same,"activity, negative = cell killing",[2]; [6],-20.5%
O=S(=O)(O)c1cc(O)ccc1O,"activity, negative = cell killing",[2]; [10],0.614%
same,"activity, negative = cell killing",[2]; [11],-13.4%
same,"activity, negative = cell killing",[2]; [12],-2.62%
same,"activity, negative = cell killing",[2]; [14],-30%
same,Potency,astro,inactive
